Measured values reported in PubChem BioAssay AID1159580 (chemical genetic matrix, 2015).
Values joined by “and” are separate entries in the source; they are usually repeats but may differ in a detail not shown here. Equal entries are not always repeated. In all, about 5,500 compounds went through this assay and about 2,000 (36%) were called active. Another 18% or so got no clear call; they are omitted. Rule as the data show it: active = normalized growth mostly below about 0.91 (no sharp cut-off); inconclusive = no clear call, values can overlap the other calls; inactive = mostly above about 0.92. Some of the results follow.

Experiment: chemical genetic growth profiling, strain panel (AID 1159580);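 also: tested at 20 µM; growth read once vehicle control cultures reached saturation at 30 °C; 1 = growth at the plate median or of vehicle wells; lower values mean less growth of the strain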
Conditions: S. cerevisiae deletion strains, growth OD

Measured: normalized growth

COc1cc(C(C)=O)cc(OC)c1O
inactive: locus YAL013W, strain DEP1, active compounds read low 0.991 | locus YAL021C, strain ccr4, active compounds read low 1.04 | locus YAL026C, strain drs2, active compounds read low 1.03 | locus YAL030W, strain snc1, active compounds read low 1.01 | locus YBL061C, strain skt5, active compounds read low 1.03 | locus YBR009C, strain hhf1, active compounds read low 1.04 | locus YBR021W, strain FUR4, active compounds read low 1.01 | locus YBR023C, strain chs3, active compounds read low 1.03 | locus YBR171W, strain sec66, active compounds read low 1.03 | locus YBR229C, strain ROT2, active compounds read low 0.998 | locus YBR231C, strain swc5, active compounds read low 1.02 | locus YBR279W, strain paf1, active compounds read low 1.02 | locus YCL011C, strain gbp2, active compounds read low 1.03 | locus YCL016C, strain dcc1, active compounds read low 1.02 | locus YCL029C, strain bik1, active compounds read low 1 | locus YCL061C, strain MRC1, active compounds read low 1.02 | locus YCL069W, strain vba3, active compounds read low 1.01 | locus YCR088W, strain abp1, active compounds read low 1.02 | locus YDL005C, strain med2, active compounds read low 1.02 | locus YDL035C, strain GPR1, active compounds read low 0.993 | locus YDL040C, strain nat1, active compounds read low 1.01 | locus YDL074C, strain BRE1, active compounds read low 1.04 | locus YDL101C, strain DUN1, active compounds read low 1.01 | locus YDL134C, strain PPH21, active compounds read low 0.991 | locus YDL185W, strain tfp1, active compounds read low 1 | locus YDL192W, strain arf1, active compounds read low 0.99 | locus YDR001C, strain nth1, active compounds read low 1.01 | locus YDR069C, strain doa4, active compounds read low 1.04 | locus YDR101C, strain arx1, active compounds read low 1.01 | locus YDR137W, strain rgp1, active compounds read low 1.08 | locus YDR150W, strain NUM1, active compounds read low 0.978 | locus YDR159W, strain sac3, active compounds read low 1.05 | locus YDR162C, strain NBP2, active compounds read low 0.986 | locus YDR195W, strain ref2 1.05 | locus YDR297W, strain sur2, active compounds read low 1.02 | locus YDR318W, strain mcm21, active compounds read low 0.991 | locus YDR334W, strain swr1, active compounds read low 1.02 | locus YDR335W, strain msn5, active compounds read low 1.02 | locus YDR388W, active compounds read low 0.994 | locus YDR392W, strain spt3, active compounds read low 0.971 | locus YDR502C, strain sam2, active compounds read low 1.01 | locus YEL003W, strain gim4, active compounds read low 1.04 | locus YEL037C, strain rad23, active compounds read low 1.02 | locus YEL061C, strain CIN8 (second series), active compounds read low 1.03 | locus YEL061C, strain CIN8, active compounds read low 0.999 | locus YER015W, strain faa2, active compounds read low 1.02 | locus YER016W, strain bim1, active compounds read low 1.01 | locus YER110C, active compounds read low 1 | locus YER111C, strain swi4, active compounds read low 1.03 | locus YER155C, strain BEM2 (second series), active compounds read low 1.03 | locus YER155C, strain BEM2, active compounds read low 0.994 | locus YER167W, strain BCK2, active compounds read low 0.977 | locus YFR010W, strain ubp6, active compounds read low 1.03 | locus YGL078C, strain dbp3, active compounds read low 0.998 | locus YGL086W, strain mad1, active compounds read low 1.02 | locus YGL167C, strain pmr1, active compounds read low 1.03 | locus YGL173C, strain kem1, active compounds read low 1.04 | locus YGL227W, strain vid30, active compounds read low 1.03 | locus YGL240W, strain doc1, active compounds read low 1.04 | locus YGL248W, strain PDE1, active compounds read low 0.998 | locus YGL253W, strain hxk2, active compounds read low 1.02 | locus YGR135W, strain pre9, active compounds read low 0.994 | locus YGR252W, strain gcn5, active compounds read low 1.02 | locus YHR013C, strain ard1, active compounds read low 1.02 | locus YHR027C, strain rpn1, active compounds read low 1.02 | locus YHR030C, strain SLT2, active compounds read low 1 and 0.985 | locus YHR079C, strain IRE1 (second series), active compounds read low 0.999 | locus YHR079C, strain IRE1, active compounds read low 0.983 | locus YHR094C, strain hxt1, active compounds read low 1 | locus YHR129C, strain ARP1, active compounds read low 1.01 | locus YHR142W, strain chs7, active compounds read low 1.03 | locus YHR200W, strain rpn10, active compounds read low 0.993 | locus YIL066C, strain RNR3, active compounds read low 0.983 | locus YIL073C, strain SPO22, active compounds read low 0.998 | locus YIL125W, strain kgd1, active compounds read low 0.997 | locus YIR030C, strain dcg1, active compounds read low 1.01 | locus YJL092W, strain hpr5, active compounds read low 1.02 | locus YJL095W, strain BCK1 (second series), active compounds read low 1.01 | locus YJL095W, strain BCK1, active compounds read low 1.05 and 0.999 | locus YJL115W, strain asf1, active compounds read low 1.02 | locus YJL129C, strain trk1, active compounds read low 1.05 | locus YJL134W, strain LCB3, active compounds read low 0.993 | locus YJL154C, strain vps35, active compounds read low 1.01 | locus YJL164C, strain tpk1, active compounds read low 1 | locus YJL166W, strain qcr8, active compounds read low 1.04 | locus YJL168C, strain set2, active compounds read low 0.997 | locus YJL187C, strain SWE1 (second series), active compounds read low 1.02 | locus YJL187C, strain SWE1, active compounds read low 1.02 | locus YJR043C, strain POL32, active compounds read low 0.981 | locus YJR066W, strain TOR1, active compounds read low 0.963 | locus YKL009W, strain mrt4, active compounds read low 1.05 | locus YKL068W, active compounds read low 0.993 | locus YKL085W, strain MDH1 (second series), active compounds read low 0.986 | locus YKL085W, strain MDH1, active compounds read low 0.986 | locus YKL160W, strain elf1, active compounds read low 1.03 | locus YKL190W, strain CNB1, active compounds read low 1.01 | locus YKR001C, strain vps1, active compounds read low 0.987 | locus YKR026C, strain gcn3, active compounds read low 0.995 | locus YKR091W, strain srl3, active compounds read low 1.02 | locus YLL001W, strain dnm1, active compounds read low 1.01 | locus YLL026W, active compounds read low 1.02 | locus YLL041C, strain sdh2, active compounds read low 1.02 | locus YLR027C, strain aat2, active compounds read low 1.01 | locus YLR039C, strain RIC1, active compounds read low 1.02 | locus YLR058C, strain SHM2, active compounds read low 0.998 | locus YLR102C, strain apc9, active compounds read low 1 | locus YLR113W, strain HOG1, active compounds read low 0.981 | locus YLR221C, strain rsa3, active compounds read low 1.04 | locus YLR258W, strain gsy2, active compounds read low 1.03 | locus YLR262C, strain YPT6 (second series), active compounds read low 1.07 | locus YLR262C, strain YPT6, active compounds read low 1.07 | locus YLR268W, strain sec22, active compounds read low 1.05 | locus YLR320W, strain mms22, active compounds read low 1.04 | locus YLR330W, strain CHS5, active compounds read low 0.988 | locus YLR342W, strain FKS1 (second series), active compounds read low 1 | locus YLR342W, strain FKS1, active compounds read low 1.02 | locus YLR357W, strain rsc2, active compounds read low 1.06 | locus YLR370C, strain arc18, active compounds read low 1.02 | locus YLR371W, strain rom2, active compounds read low 1.01 | locus YLR384C, strain iki3, active compounds read low 1.01 | locus YLR418C, strain cdc73, active compounds read low 0.967 | locus YML016C, strain PPZ1, active compounds read low 1.01 | locus YML032C, strain rad52, active compounds read low 0.957 | locus YML120C, strain ndi1, active compounds read low 1.03 | locus YML124C, strain tub3, active compounds read low 0.992 | locus YMR058W, strain fet3, active compounds read low 1.02 | locus YMR078C, strain ctf18, active compounds read low 1 | locus YMR125W, strain sto1, active compounds read low 1.04 | locus YMR129W, active compounds read low 1.03 | locus YMR205C, strain PFK2, active compounds read low 1.08 | locus YMR223W, strain ubp8, active compounds read low 0.999 | locus YMR231W, strain pep5, active compounds read low 1.01 | locus YMR307W, strain GAS1, active compounds read low 0.981 | locus YNL067W, strain RPL9B, active compounds read low 1.03 | locus YNL071W, strain lat1, active compounds read low 1.02 | locus YNL183C, strain NPR1, active compounds read low 0.972 | locus YNL209W, strain ssb2, active compounds read low 1.03 | locus YNL233W, strain BNI4, active compounds read low 1.03 | locus YNL248C, strain rpa49, active compounds read low 1.04 | locus YNL250W, strain rad50, active compounds read low 0.988 | locus YNL271C, strain bni1, active compounds read low 0.996 | locus YNL298W, strain CLA4, active compounds read low 1.01 | locus YNL307C, strain MCK1, active compounds read low 1 | locus YNL322C, strain KRE1 (second series), active compounds read low 1.03 | locus YNL322C, strain KRE1, active compounds read low 0.986 | locus YNR049C, strain mso1, active compounds read low 1.02 | locus YNR052C, strain pop2, active compounds read low 0.993 | locus YOL006C, strain TOP1, active compounds read low 1.02 | locus YOL012C, strain htz1 0.701 | locus YOL147C, strain pex11, active compounds read low 0.994 | locus YOR001W, strain rrp6, active compounds read low 1.03 | locus YOR061W, strain CKA2, active compounds read low 0.995 | locus YOR069W, strain VPS5, active compounds read low 0.996 | locus YOR070C, strain gyp1, active compounds read low 1.01 | locus YOR080W, strain dia2, active compounds read low 1.04 | locus YOR083W, strain WHI5, active compounds read low 1.03 | locus YOR106W, strain vam3, active compounds read low 1.07 | locus YOR136W, strain idh2, active compounds read low 1 | locus YOR144C, strain elg1, active compounds read low 0.997 | locus YOR184W, strain ser1, active compounds read low 0.994 | locus YOR231W, strain MKK1, active compounds read low 0.979 | locus YOR265W, strain rbl2, active compounds read low 1.02 | locus YOR270C, strain vph1, active compounds read low 1.1 | locus YOR290C, strain snf2, active compounds read low 0.995 | locus YOR316C, strain cot1, active compounds read low 0.998 | locus YPL051W, strain arl3, active compounds read low 1.02 | locus YPL055C, strain LGE1, active compounds read low 1.01 | locus YPL078C, strain atp4, active compounds read low 1.02 | locus YPL106C, strain sse1, active compounds read low 1.06 | locus YPL240C, strain hsp82, active compounds read low 1.04 | locus YPL256C, strain CLN2, active compounds read low 0.976 | locus YPR119W, strain clb2, active compounds read low 0.991 | locus YPR141C, strain kar3, active compounds read low 0.989 | locus YPR163C, strain tif3, active compounds read low 1 | locus YPR167C, strain met16, active compounds read low 0.989 | strain wtn01, active compounds read low 1.03
